Results on 7 compounds are retold here after PubChem BioAssay (EPA / NIEHS).

Results filed as inconclusive are left out. More than one record can exist for a structure, and the calls need not agree. Activity calls are given as the source filed them. Rule for the calls, unless noted: active = hit-call score of the fitted dose curve at least 0.9, where 1 is the maximum; inactive = score below 0.9.

In assay [1] the target is Nuclear respiratory factor 1 (Homo sapiens) (UniProt Q16656). In words: ATG_NRF1_CIS: Attagene CIS-FACTORIAL HepG2 Assay for human Nuclear Respiratory Factor 1 (NRF1) Orphan Gene (AID 2282987). The conditions noted are these: HepG2 NRF1 cis-element reporter, Attagene multiplex; actives raise or lower the signal. In short, it runs like this:
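Human hepatoma HepG2 cells carrying transfected promoter-regulated reporter units were incubated with test chemicals for 24 h. Reporter transcripts were measured by RT-PCR plus capillary electrophoresis, and endpoints derived by bidirectional fitting with DMSO as baseline.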

The nature of assay [2]: ATG_NFI_CIS: Attagene CIS-FACTORIAL HepG2 Assay for human Nuclear Factor I (NFI) (AID 2282989). The conditions noted are these: HepG2 cis-regulatory reporter, NFI response element transcription; actives raise or lower the signal. Put shortly: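 Endogenous TF activity in HepG2 cells transiently transfected with cis-element-driven multiplexed reporter units, read 24 h after dosing. Reporter mRNA quantified by RT-PCR, 6-FAM labelling, HpaI digestion and capillary electrophoresis; bidirectional fit versus DMSO.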

Assay [3] has as its target Myc proto-oncogene protein (Homo sapiens) (UniProt P01106). Nature of the assay: ATG_Myc_CIS: Attagene CIS-FACTORIAL HepG2 Assay for human Myelocytomatosis (Myc) Proto-Oncogene Transcription Factor (AID 2282990). Conditions: HepG2, Attagene cis-reporter transcription factor activity; actives raise or lower the signal. Put shortly:
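Cells of the HepG2 human liver line bear multiple cis-driven reporter transcription units. Reporter mRNA after 24 h exposure is reverse-transcribed, amplified, labelled and resolved by capillary electrophoresis, with gain- or loss-of-signal fitting relative to DMSO.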

Assay [4] is described as follows: ATG_NF_kB_CIS: Attagene CIS-FACTORIAL HepG2 Assay for human Nuclear Factor Kappa B (NF-kB) (AID 2282991). Conditions: HepG2 Attagene cis-factorial NF-kB reporter mRNA; actives raise or lower the signal. In short, it runs like this:
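Multiplexed cis-reporter assay in transiently transfected HepG2. 24 h treatment; RNA isolated, RT-PCR, labelled fragments resolved by CE. DMSO baseline.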

Assay [5] in a line: ATG_NRF2_ARE_CIS: Attagene CIS-FACTORIAL HepG2 Assay for human Nuclear Factor Erythroid 2 Related Factor 2 (NFR2) response to Antioxidant Response Elements (ARE) (AID 2282992).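 For AC50: reporter mRNA level measured by RT-PCR and capillary electrophoresis fluorescence.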 Conditions: HepG2 Attagene ARE/NRF2 reporter, transcription factor activity; actives raise or lower the signal. In short, it runs like this:
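Cis-factorial assay: transfected HepG2 reporter library, 24 h dosing, mRNA readout via RT-PCR/CE; DMSO-referenced bidirectional analysis.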

The target of assay [6] is Cellular tumor antigen p53 (Homo sapiens) (UniProt P04637). In words: ATG_p53_CIS: Attagene CIS-FACTORIAL HepG2 Assay for human p53 Transcription Factor (AID 2282994). The conditions noted are these: HepG2 p53 cis-element reporter, Attagene mRNA; actives raise or lower the signal. In short, it runs like this: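 Using HepG2 hepatoma cells carrying cis-acting multiplexed reporters, mRNA induction is detected after a 24 h exposure. Gain- and loss-of-signal responses are fitted relative to DMSO-treated cells.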

Assay [7] is described as follows: BSK_3C_TissueFactor: BioMAP Diversity Plus: 3C Assay for Tissue Factor Biomarker Activity (AID 2282997). Conditions: BioMAP 3C HUVEC, tissue factor biomarker readout; actives raise or lower the signal. In short, it runs like this:
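Human vascular primary cells (umbilical vein endothelium) received test chemical; Tissue Factor was determined by ELISA at 24 h, and both gain and loss of signal versus DMSO were fitted.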

The nature of assay [8]: BSK_3C_uPAR: BioMAP Diversity Plus: 3C Assay for Urokinase-type plasminogen activator receptor (uPAR) Biomarker Activity (AID 2282998). Conditions: BioMAP 3C HUVEC, uPAR biomarker ELISA; actives raise or lower the signal. In short, it runs like this: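 Primary human umbilical vein endothelial cells, 3C system; surface uPAR measured by ELISA 24 h after dosing. Cytotoxicity via SRB total protein in parallel cultures; bidirectional fit against DMSO.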

Assay [9] in a line: BSK_3C_VCAM1: BioMAP Diversity Plus: 3C Assay for Vascular cell adhesion molecule 1 (VCAM1) Biomarker Activity (AID 2282999). The conditions noted are these: BioMAP 3C HUVEC, VCAM1 ELISA, cytokine-stimulated; actives raise or lower the signal. Put shortly: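 Endothelial cells from human umbilical vein are treated with test chemical. At 24 h, VCAM-1 is measured by ELISA, and responses in either direction are fitted relative to DMSO.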
In general terms: An ELISA detects its analyte on a solid surface through an enzyme-linked reagent.

Assay [10] can be described thus: BSK_4H_Eotaxin3: BioMAP Diversity Plus: 4H Assay for Eotaxin 3 Biomarker Activity (AID 2283000).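 For outcome: CCL26 protein level quantified by ELISA in parallel with SRB cytotoxicity check.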 The conditions noted are these: primary human endothelial cells (HUVEC); actives raise or lower the signal. In short, it runs like this:
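Readout is Eotaxin-3 (CCL26) level by ELISA in primary human umbilical vein endothelial cells harvested 24 h after chemical exposure; activity fitted in both directions against DMSO control.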

In assay [11] the target is human Peroxisome Proliferator-activated Receptor delta (PPARd), PPARD (gene 5467) (UniProt Q03181). Nature of the assay: ATG_PPARd_TRANS: Attagene TRANS-FACTORIAL HepG2 Assay for human Peroxisome Proliferator-activated Receptor delta (PPARd) (AID 2283002; active = hit-call score of the fitted dose curve at least 0.9, where 1 is the maximum). In short, it runs like this:
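Cell-based TRANS reporter: HepG2, transient MRTU transfection, 24 h exposure. Readout = reporter mRNA (RT-PCR/CE, 6-FAM). Gain-of-signal fit vs DMSO control.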

Read-out in assay [12]: Intercellular Adhesion Molecule 1 (ICAM1), ICAM1 (gene 3383)
In words: BSK_3C_ICAM1: BioMAP Diversity Plus: 3C Assay for Intercellular Adhesion Molecule 1 (ICAM1) Biomarker Activity (AID 2283003). Conditions: primary human endothelial cells (HUVEC); actives raise or lower the signal. In short, it runs like this: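 HUVEC primary cells stimulated under 3C conditions; ICAM1 measured by ELISA 24 h after compound dosing. Curves fitted bidirectionally against the DMSO baseline. Overt cytotoxicity checked by SRB staining of parallel cultures.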

The target of assay [13] is human Retinoic Acid Receptor beta (RARb), RARB (gene 5915) (UniProt P10826). In words: ATG_RARb_TRANS: Attagene TRANS-FACTORIAL HepG2 Assay for human Retinoic Acid Receptor beta (AID 2283004; active = hit-call score of the fitted dose curve at least 0.9, where 1 is the maximum). In short, it runs like this: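 Readout is reporter mRNA induction: RNA reverse-transcribed, PCR-amplified, FAM-labelled, HpaI-cut and resolved by capillary electrophoresis. Transiently transfected HepG2 cells carrying exogenous NR–Gal4 chimeras were dosed for 24 h; activity fitted upward relative to DMSO.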

Assay [14] is described as follows: BSK_3C_Proliferation: Cell Proliferation Assessment in the BioMAP Diversity Plus: 3C Assay (AID 2283006). The conditions noted are these: primary human endothelial cells (HUVEC). Put shortly: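 Subconfluent HUVEC (3C system) cultured with chemical; relative cell number read at 48 h by sulforhodamine B total-protein staining (0.1% SRB after 10% TCA fixation, 560 nm). Bidirectional fit relative to DMSO.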

Assay [15] has as its target Peroxisome proliferator-activated receptor gamma (Homo sapiens) (UniProt P37231). In words: ATG_PPARg_TRANS: Attagene TRANS-FACTORIAL HepG2 Assay for human Peroxisome Proliferator-activated Receptor-gamma (PPARg) (AID 2283007; active = hit-call score of the fitted dose curve at least 0.9, where 1 is the maximum). Put shortly:
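Human hepatoma HepG2, transient MRTU transfection, 24 h treatment. mRNA reporter signal by RT-PCR plus capillary electrophoresis, fluorescence detection; fitted for increase over DMSO negative control.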

The nature of assay [16]: ATG_Oct_MLP_CIS: Attagene CIS-FACTORIAL HepG2 Assay for human Octamer-Binding Transcription Factor (Oct) (AID 2282993). Conditions: HepG2 Attagene cis-factorial Oct reporter, mRNA; actives raise or lower the signal. Put shortly: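 HepG2 cells transiently transfected with cis-element-driven reporter transcription units (endogenous TF activity); 24 h compound exposure. Reporter mRNA quantified by RT-PCR, 6-FAM labelling, HpaI digestion and capillary electrophoresis; bidirectional fit versus DMSO baseline.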

For assay [17], the target named is Nuclear receptor subfamily 1 group I member 2 (Homo sapiens) (UniProt O75469). Nature of the assay: ATG_PXR_TRANS: Attagene TRANS-FACTORIAL HepG2 Assay for human Pregnane X Receptor (PXR) (AID 2283008; active = hit-call score of the fitted dose curve at least 0.9, where 1 is the maximum). Put shortly:
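Fluorescence intensity of FAM-labelled, HpaI-digested reporter amplicons, separated by capillary electrophoresis, quantifies induction. HepG2 cells with PXR-Gal4 trans-reporter system were exposed 24 h; DMSO defines baseline.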

Assay [18] concerns the target Retinoic acid receptor alpha (Homo sapiens) (UniProt P10276). Nature of the assay: ATG_RARa_TRANS: Attagene TRANS-FACTORIAL HepG2 Assay for human Retinoic Acid Receptor alpha (RARa) (AID 2283005; active = hit-call score of the fitted dose curve at least 0.9, where 1 is the maximum). In short, it runs like this:
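Reporter transcripts, measured by RT-PCR with fluorescent labeling and capillary electrophoresis after 24 h dosing, reflect activity of an exogenous human RARa–GAL4 fusion in transiently transfected HepG2. Fitted for increase relative to DMSO.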

For assay [19], the target named is human Retinoic Acid Receptor gamma (RARg), RARG (gene 5916) (UniProt P13631). In words: ATG_RARg_TRANS: Attagene TRANS-FACTORIAL HepG2 Assay for human Retinoic Acid Receptor gamma (RARg) (AID 2283009; active = hit-call score of the fitted dose curve at least 0.9, where 1 is the maximum). In short, it runs like this:
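HepG2 transiently transfected with GAL4-UAS reporter units and chimeric NR-Gal4 constructs; 24 h compound exposure. Reporter mRNA quantified by RT-PCR, FAM labeling, HpaI digestion and capillary electrophoresis; gain-of-signal versus DMSO.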

Assay [20] concerns the target human Peroxisome Proliferator-activated Receptor alpha (PPARa), PPARA (gene 5465) (UniProt Q07869). Nature of the assay: ATG_PPARa_TRANS: Attagene TRANS-FACTORIAL HepG2 Assay for human Peroxisome Proliferator-activated Receptor alpha (PPARa) (AID 2283001; active = hit-call score of the fitted dose curve at least 0.9, where 1 is the maximum). Put shortly:
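Read-out is fluorescence of reporter cDNA fragments resolved by capillary electrophoresis after RT-PCR. Human HepG2 liver cells carried transfected PPARa-Gal4 chimera and GAL4-UAS reporter units, treated 24 h; activity scored as increase over DMSO.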

Retinoic acid receptor alpha (Homo sapiens), sequence (P10276 whole entry, looked up, the tested form may be a part): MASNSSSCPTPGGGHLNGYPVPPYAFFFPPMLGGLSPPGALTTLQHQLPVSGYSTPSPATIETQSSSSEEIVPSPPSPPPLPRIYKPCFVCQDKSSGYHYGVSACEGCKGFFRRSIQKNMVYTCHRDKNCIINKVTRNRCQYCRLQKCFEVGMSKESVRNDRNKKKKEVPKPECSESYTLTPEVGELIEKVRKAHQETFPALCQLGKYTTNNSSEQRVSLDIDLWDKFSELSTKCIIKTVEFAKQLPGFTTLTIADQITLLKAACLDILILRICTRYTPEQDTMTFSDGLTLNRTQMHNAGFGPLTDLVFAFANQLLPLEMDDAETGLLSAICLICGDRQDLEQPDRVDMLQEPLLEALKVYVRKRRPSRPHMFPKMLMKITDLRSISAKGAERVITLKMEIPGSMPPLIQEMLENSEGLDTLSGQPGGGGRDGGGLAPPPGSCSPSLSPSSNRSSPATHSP
Nuclear receptor subfamily 1 group I member 2 (Homo sapiens), sequence (O75469 whole entry, looked up, the tested form may be a part): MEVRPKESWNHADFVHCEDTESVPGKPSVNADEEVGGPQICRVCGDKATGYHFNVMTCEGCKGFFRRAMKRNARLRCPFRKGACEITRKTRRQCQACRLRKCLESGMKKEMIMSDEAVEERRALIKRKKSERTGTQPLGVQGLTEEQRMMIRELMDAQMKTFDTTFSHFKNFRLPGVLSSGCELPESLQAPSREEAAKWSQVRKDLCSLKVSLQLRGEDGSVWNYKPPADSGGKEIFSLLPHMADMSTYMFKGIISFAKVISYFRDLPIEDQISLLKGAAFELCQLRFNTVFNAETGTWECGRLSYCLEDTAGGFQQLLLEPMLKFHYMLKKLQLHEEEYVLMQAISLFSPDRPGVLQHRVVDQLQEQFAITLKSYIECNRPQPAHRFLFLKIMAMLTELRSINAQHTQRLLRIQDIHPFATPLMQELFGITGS
human Retinoic Acid Receptor beta (RARb), RARB (gene 5915), sequence (P10826 whole entry, looked up, the tested form may be a part): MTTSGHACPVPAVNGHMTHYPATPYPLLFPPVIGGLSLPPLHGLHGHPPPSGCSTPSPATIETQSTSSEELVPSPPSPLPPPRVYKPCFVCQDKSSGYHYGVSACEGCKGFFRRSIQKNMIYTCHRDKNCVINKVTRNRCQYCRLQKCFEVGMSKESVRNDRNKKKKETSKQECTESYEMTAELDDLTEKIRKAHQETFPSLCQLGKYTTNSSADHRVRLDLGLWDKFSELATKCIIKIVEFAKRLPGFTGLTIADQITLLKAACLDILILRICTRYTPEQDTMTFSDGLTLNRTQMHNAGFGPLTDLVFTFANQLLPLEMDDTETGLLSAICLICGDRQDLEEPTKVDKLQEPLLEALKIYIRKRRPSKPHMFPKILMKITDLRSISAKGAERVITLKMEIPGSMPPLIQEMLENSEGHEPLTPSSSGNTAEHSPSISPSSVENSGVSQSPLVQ
human Peroxisome Proliferator-activated Receptor delta (PPARd), PPARD (gene 5467), sequence (Q03181 whole entry, looked up): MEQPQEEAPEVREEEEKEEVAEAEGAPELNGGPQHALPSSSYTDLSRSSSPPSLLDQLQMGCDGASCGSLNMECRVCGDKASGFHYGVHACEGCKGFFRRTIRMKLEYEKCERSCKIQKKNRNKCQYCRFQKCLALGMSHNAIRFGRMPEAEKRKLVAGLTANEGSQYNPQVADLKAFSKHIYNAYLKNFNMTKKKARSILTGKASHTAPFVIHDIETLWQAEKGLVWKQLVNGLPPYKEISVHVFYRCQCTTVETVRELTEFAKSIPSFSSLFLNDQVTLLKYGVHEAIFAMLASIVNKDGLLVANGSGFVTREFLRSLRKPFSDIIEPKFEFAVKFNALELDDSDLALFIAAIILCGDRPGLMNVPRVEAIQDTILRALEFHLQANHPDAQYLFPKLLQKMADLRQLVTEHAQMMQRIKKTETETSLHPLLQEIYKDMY
Peroxisome proliferator-activated receptor gamma (Homo sapiens), sequence (P37231 whole entry, looked up): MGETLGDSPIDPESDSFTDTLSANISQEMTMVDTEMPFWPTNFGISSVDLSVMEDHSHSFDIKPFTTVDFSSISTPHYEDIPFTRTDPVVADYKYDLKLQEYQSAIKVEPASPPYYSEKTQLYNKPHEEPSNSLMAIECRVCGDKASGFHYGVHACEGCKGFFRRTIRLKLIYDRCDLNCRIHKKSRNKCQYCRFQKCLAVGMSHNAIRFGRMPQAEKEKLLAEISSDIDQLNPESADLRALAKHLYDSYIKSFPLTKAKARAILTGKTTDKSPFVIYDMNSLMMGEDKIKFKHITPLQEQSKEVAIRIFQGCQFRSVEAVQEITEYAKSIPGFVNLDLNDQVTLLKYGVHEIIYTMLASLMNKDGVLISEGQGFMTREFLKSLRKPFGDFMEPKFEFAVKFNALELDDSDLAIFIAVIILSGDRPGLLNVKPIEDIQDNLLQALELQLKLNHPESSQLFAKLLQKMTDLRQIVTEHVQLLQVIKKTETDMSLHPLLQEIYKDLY
Nuclear respiratory factor 1 (Homo sapiens), sequence (Q16656 whole entry, looked up): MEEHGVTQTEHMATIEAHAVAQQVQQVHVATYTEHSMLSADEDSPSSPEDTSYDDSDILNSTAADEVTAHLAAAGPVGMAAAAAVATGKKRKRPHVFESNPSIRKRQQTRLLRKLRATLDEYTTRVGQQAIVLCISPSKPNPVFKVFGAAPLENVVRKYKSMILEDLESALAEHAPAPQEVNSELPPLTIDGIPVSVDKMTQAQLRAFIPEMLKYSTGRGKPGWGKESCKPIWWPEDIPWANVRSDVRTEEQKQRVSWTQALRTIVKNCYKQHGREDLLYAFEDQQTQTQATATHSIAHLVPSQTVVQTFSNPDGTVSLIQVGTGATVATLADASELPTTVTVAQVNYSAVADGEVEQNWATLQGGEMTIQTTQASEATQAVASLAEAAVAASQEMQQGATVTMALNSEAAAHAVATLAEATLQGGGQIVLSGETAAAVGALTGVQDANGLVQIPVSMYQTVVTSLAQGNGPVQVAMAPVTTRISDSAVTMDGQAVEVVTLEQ
Myc proto-oncogene protein (Homo sapiens), sequence (P01106 whole entry, looked up): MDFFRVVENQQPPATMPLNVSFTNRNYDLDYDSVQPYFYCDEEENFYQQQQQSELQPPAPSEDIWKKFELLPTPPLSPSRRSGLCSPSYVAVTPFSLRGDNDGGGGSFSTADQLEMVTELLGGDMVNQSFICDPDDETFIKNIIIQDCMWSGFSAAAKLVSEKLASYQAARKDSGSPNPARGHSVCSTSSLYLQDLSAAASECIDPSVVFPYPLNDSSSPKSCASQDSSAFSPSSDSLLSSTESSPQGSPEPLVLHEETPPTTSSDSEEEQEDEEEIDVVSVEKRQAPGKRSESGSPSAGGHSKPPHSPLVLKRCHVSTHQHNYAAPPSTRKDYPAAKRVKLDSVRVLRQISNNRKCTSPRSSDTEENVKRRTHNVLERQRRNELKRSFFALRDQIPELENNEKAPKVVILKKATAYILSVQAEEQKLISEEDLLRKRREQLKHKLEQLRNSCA
human Retinoic Acid Receptor gamma (RARg), RARG (gene 5916), sequence (P13631 whole entry, looked up, the tested form may be a part): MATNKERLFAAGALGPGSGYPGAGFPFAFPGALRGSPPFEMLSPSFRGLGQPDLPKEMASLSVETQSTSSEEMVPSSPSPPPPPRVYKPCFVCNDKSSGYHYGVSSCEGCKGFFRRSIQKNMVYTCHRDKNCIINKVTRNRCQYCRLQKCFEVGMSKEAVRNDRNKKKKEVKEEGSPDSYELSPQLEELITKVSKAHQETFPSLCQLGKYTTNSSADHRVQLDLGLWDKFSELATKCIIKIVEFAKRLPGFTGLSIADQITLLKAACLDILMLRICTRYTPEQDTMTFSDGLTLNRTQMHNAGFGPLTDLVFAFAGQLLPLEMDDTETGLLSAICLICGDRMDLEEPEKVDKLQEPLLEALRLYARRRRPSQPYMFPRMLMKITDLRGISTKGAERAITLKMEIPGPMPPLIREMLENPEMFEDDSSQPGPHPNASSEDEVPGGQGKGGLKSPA
Cellular tumor antigen p53 (Homo sapiens), sequence (P04637 whole entry, looked up): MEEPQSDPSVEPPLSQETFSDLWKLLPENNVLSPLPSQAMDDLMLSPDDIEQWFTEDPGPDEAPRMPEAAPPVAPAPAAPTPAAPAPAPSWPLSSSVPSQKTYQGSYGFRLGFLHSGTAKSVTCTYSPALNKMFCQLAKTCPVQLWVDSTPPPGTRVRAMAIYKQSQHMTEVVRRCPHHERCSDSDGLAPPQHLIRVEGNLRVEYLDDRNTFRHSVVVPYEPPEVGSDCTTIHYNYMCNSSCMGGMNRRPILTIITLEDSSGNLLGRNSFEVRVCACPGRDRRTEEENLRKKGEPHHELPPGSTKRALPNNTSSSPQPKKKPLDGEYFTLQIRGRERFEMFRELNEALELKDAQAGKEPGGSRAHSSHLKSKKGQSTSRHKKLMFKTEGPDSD
human Peroxisome Proliferator-activated Receptor alpha (PPARa), PPARA (gene 5465), sequence (Q07869 whole entry, looked up, the tested form may be a part): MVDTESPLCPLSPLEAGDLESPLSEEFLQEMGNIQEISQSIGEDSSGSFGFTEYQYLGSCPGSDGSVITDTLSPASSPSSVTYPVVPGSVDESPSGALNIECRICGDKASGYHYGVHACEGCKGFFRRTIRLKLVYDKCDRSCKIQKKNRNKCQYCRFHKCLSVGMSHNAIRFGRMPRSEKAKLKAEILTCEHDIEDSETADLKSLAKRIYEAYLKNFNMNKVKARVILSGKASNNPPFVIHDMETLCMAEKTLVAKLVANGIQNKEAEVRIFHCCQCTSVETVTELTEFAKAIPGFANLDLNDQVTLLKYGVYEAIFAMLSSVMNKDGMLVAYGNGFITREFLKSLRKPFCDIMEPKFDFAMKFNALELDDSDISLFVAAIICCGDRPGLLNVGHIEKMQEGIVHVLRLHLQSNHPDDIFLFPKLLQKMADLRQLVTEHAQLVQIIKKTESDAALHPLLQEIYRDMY

For the compound `FC(F)(F)C(F)(F)C(F)(F)C(F)(F)C(F)(F)C(F)(F)C(F)(F)I`, the call in assay [1], in [2], in assay [3], in [4], in assay [5] and in assay [6] was inactive. The result in assay [7], in assay [8], in assay [9], in assay [10], in [11] and in assay [12] was inactive. The compound was called inactive in assay [13], in assay [14] and in assay [15].
For the compound `CCCCNc1ccccc1`, the result in assay [1], in [2], in assay [3], in assay [4], in assay [5] and in [16] was inactive. The outcome in assay [7], in [8], in assay [10], in assay [11], in assay [12] and in assay [14] was inactive. The compound was called inactive in assay [15] and in assay [17].
With `O=C(O)C(F)(F)C(F)(F)OC(F)(F)F`, the compound was called inactive in assay [1], in assay [3], in assay [4], in assay [5], in [6] and in [7]. The outcome in assay [8], in assay [9], in [10], in assay [12], in assay [13] and in assay [18] was inactive. Besides, the result in assay [14], in [15], in assay [17] and in [19] was inactive.
As usually defined, the AC50 is the concentration at which the activity in the assay is half-maximal. In the case of `FC(F)(F)C(F)(F)C(F)(F)C(F)(F)CCI`, the call in assay [2], in assay [3], in assay [4], in [5], in [7] and in assay [8] was inactive. Also, the result in [9], in assay [10], in [20], in [11], in assay [12] and in assay [18] was inactive. For the same compound, the outcome in [14], in assay [15], in assay [17] and in assay [19] was inactive. Also, the AC50 in [5] was 79.7 µM (active); in assay [10] it was 10.6 µM (active); in assay [15], 36.9 µM (active).
For the compound `O=C(O)C(F)(F)C(F)(F)C(F)F`, the result in assay [1], in assay [2], in assay [3], in [4], in [5] and in assay [7] was inactive. Moreover, the outcome in [8], in assay [9], in assay [10], in [12], in assay [13] and in [18] was inactive. Also, the outcome in [14], in assay [15] and in assay [17] was inactive.
On to `O=S(=O)(OCCOC(F)(F)F)C(F)(F)F`, for which the outcome in [1], in assay [3], in assay [4], in [5], in assay [7] and in [8] was inactive. In addition, the result in assay [9], in assay [10], in assay [11], in [12], in assay [13] and in [14] was inactive. The result in assay [15], in assay [17] and in assay [19] was inactive.
`CC/C=C\CCOC(=O)c1ccccc1`: the call in assay [1], in [3], in assay [4], in assay [5], in assay [16] and in [6] was inactive. Further, the outcome in assay [20], in assay [13], in [18], in assay [15], in [17] and in [19] was inactive.
